Sampled rows, rich in hits. Any-hit rate of the full collection: about 0.41%.
RmlCD inh mix: mixture blocks RmlC and RmlD coupled enzyme activity; AID 1532; RmlC/RmlD coupled enzyme inhibition, 384-well mixture HTS; inhibition, % at 5.5 µM; 110,000 compounds, 0.39% hits; in the data active = inhibition above about 30%, passing the limit was not always enough
YopH PTP inh: blocks Yersinia enterocolitica YopH tyrosine phosphatase | fluorescence Ex485/Em525 | inhibition, % (test concentration not listed) | 140,000 compounds, 0.16% hits | AID 898; in the data active = inhibition above about 50%
Numbers without * were called inactive; ? = inconclusive; · = not tested or not shown; + = active, no number.

SMILES	RmlCD inh mix	YopH PTP inh
O=C(Nc1ccccc1N1CCOCC1)c1cc(-c2ccco2)nc2ccccc12	·	-6
COc1ccc(/C=N/NC(=O)CCn2cnc(-c3ccccc3)c2-c2ccccc2)cc1OC	·	-5
Cc1cccn2c(=O)c3cc(C#N)c(=N)n(Cc4ccncc4)c3nc12	·	-34
Cc1ccc2c(c1)c1ncnc(N3CCC4(CC3)OCCO4)c1n2C	-28	-33
COC(=O)c1sc(S(=O)(=O)Nc2ccc(C)c(C)c2)c(C(=O)OC)c1C	·	-22
O=C(Nc1nnc(C(F)(F)F)s1)c1ccc(N2C(=O)C3C4C=CC(C4)C3C2=O)cc1 (stereo not drawn)	-9	98*
O=c1[nH]c(Nc2ccccc2)cc2cc(Br)ccc12	-8	·
Cc1c2ccccc2nc2c(F)c(N(C)C)c(F)c(F)c12	·	-6
COc1cc(C2C(C(=O)OC(C)C)=C(C)Nc3[nH]c(=O)[nH]c(=O)c32)ccc1O (stereo not drawn)	-11	51*
COC(=O)C1C(C(C)C)N(c2ccccc2)OC1(C)O (stereo not drawn)	7	59*
CNC1=C(N(C(C)=O)c2ccc(Br)cc2)C(=O)c2ccccc2C1=O	·	84*
CN(C)CCCNc1oc(-c2ccccc2)nc1C#N	17	-33
COc1cc(C2NC(=O)NC(C)=C2C(=O)OCc2ccccc2)ccc1O (stereo not drawn)	17	·
CCc1ccc(C(=O)Nc2cc3c(cc2Cl)OCCCO3)cc1	-10	-19
CCOc1ccc(-c2nc(C#N)c(NCC3CCCO3)o2)cc1 (stereo not drawn)	5	-12
CCn1c(-c2cc(OC)c(OC)c(OC)c2)n[nH]c1=S	-12	96*
O=C(Nc1cc2c3c(c1)C1CCCC1CN3CC1CCCC21)c1ccccc1 (stereo not drawn)	5	-23
Clc1cc(Cl)cc(C2=NC(Cc3ccccc3)CO2)c1 (stereo not drawn)	-44	·
Cc1ccc(S(=O)(=O)ON2C(=O)c3ccccc3C2=O)c(C)c1	·	-11
Cc1onc(-c2ccccc2)c1C(=O)NCc1ccccn1	-16	53*
CCCCCCCC1=CC2=CC(=O)C(C)(OC(C)=O)C(=O)C2=CN1CCc1ccccc1 (stereo not drawn)	·	50*
CCOC(=O)c1c2c(n(C)c1COC)C(=O)C(=O)c1ccc(Br)cc1-2	8	80*
COc1ccc(NC2=C(NCCO)C(=O)c3ccccc3C2=O)cc1	·	78*
O=C(Nc1cc(C(F)(F)F)cc(C(F)(F)F)c1)c1ccc(Cn2cc(C(F)(F)F)ccc2=O)cc1	10	-21
O=C(/C=C/c1ccc(O)cc1)c1ccc(NC2=C(N3CCCCC3)C(=O)c3ccccc3C2=O)cc1	-1	93*
SMILES	RmlCD inh mix	YopH PTP inh
C[C@H](NS(=O)(=O)c1ccccc1)C(=O)OCC(=O)NC(=O)Nc1ccc2c(c1)OCCO2	·	-20
CCCCn1c(N)c(NCCC(C)C)c(=O)[nH]c1=O	·	52*
CCOc1ccccc1-c1c2cc(O)c(=O)cc-2oc2cc(O)c(O)cc12	·	14
COc1ccccc1CNC(=O)c1c(N)n(CCCN2CCOCC2)c2nc3ccccc3nc12	·	-12
CCOc1ccccc1/C=C(/NC(=O)c1ccccc1)C(=O)NC(C)c1ccccc1 (stereo not drawn)	·	-26
CCC(CC)C(=O)Nc1cccc(C(=O)Nc2ccc(S(=O)(=O)Nc3ccc(C)cc3)cc2)c1	10	8
CCOc1ccc2nc(NC(=O)c3cccc(-c4cc5ccccc5oc4=O)c3)sc2c1	·	-4
COC(=O)c1sc(-c2ccccc2)cc1NC(=O)c1ccccc1	·	-31
CCCCCn1c(NC(=O)c2ccco2)c(C(=O)OCC)c2nc3ccccc3nc21	·	22
CN(C)c1cccc(C(=O)OCc2cc(=O)oc3cc(O)ccc23)c1	59	10
Cc1ccc(NC2=C(N3CCCCC3)C(=O)c3ccccc3C2=O)cc1	4	76*
COC1=C(N)C(=O)c2nc(-c3nc(C(=O)O)c(C)c(-c4ccc(OC)c(OC)c4O)c3N)ccc2C1=O	16	101*
Cc1cccc(CSC2=NCCN2C(=O)c2ccco2)c1	-14	-49
O=C(NC1CCCCC1)c1ccc2c(c1)S(=O)(=O)c1ccccc1C2=O	9	·
CC1=C(C#N)C(Nc2ccc(Cl)cn2)(C(F)(F)F)C(=O)N1 (stereo not drawn)	-4	-22
CC(=O)Nc1cc(OC(C)=O)c2nonc2c1OC(C)=O	-6	76*
CC(C)(C)C(=O)Nc1cc(NC(=O)C(C)(C)C)cc(C(=O)Nc2cc(C(=O)O)cc(C(=O)O)c2)c1	·	-6
COc1ccc(C(=O)Nc2sc3c(c2C(=O)NCc2ccco2)CCCC3)cc1OC	146*	2
COC(=O)c1cc2c(=O)n3ccccc3nc2n(Cc2cccnc2)c1=N	14	-6
CC(=O)c1ccc(OCCn2cnc3ccccc32)cc1	·	-7
C=CCOc1ccc(/C=N/N2C(=O)C(CC(=O)Nc3ccc(F)cc3F)SC2=NC)cc1 (stereo not drawn)	·	-14
Oc1ccc2ccccc2c1C=NC12CN3CCN(CN(C3)C1)C2	-17	82*
COc1ccc2c(c1)O[C@@H](c1ccc3c(c1)OCO3)[C@H](OC(=O)Nc1cc(OC)c(OC)c(OC)c1)C2=O	5	-5
O=C1C(Nc2ccccc2)=C(N2CCCCC2)C(=O)c2ccccc21	-6	98*
O=C(OCC(=O)N1CCN(C(=O)c2ccco2)CC1)c1cc(-c2ccc(Cl)c(Cl)c2Cl)nc2ccccc12	-33	-12
SMILES	RmlCD inh mix	YopH PTP inh
CC(=O)NC1=C(NC2CCS(=O)(=O)C2)C(=O)c2ccccc2C1=O (stereo not drawn)	·	-3
N#Cc1c(C(F)(F)F)cc(-c2ccc(Cl)cc2)[nH]c1=O	10	-31
Cn1nc([N+](=O)[O-])nc1Oc1ccc(C(C)(C)C)cc1	·	-25
CCOC(=O)C(NC(=O)Nc1ccccc1)(OCC)C(F)(F)F (stereo not drawn)	3	53*
CCCCC1=CC2=CC(=O)C(C)(OC(=O)CC)C(=O)C2=CN1CCCCO (stereo not drawn)	9	·
O=C(O)c1ccccc1SCC(=O)N1CCCCC1	-3	-31
CCOc1ccc(NC(=S)Nc2ccc3nsnc3c2)cc1	·	84*
Cc1ccc(NC(=O)N2CCC(=O)N2)cc1	10	-21
CC(=O)Oc1c(C)cc(Cl)cc1C(=O)Nc1ccc([N+](=O)[O-])cc1Cl	·	-38
CCCC(=O)Nc1ccccc1Sc1ncnc2scc(-c3ccccc3)c12	·	-13
CC1CN(C(=O)c2cc3c(s2)CCC3)CC(C)O1 (stereo not drawn)	-12	-36
FC(F)(F)c1cc(-c2cccs2)nc(-n2cc(Cl)cn2)n1	-2	-11
N#Cc1c(-c2ccco2)cc(-c2cccnc2)nc1N	?	-51
CC(=O)c1ccc(NC2=C(N3CCOCC3)C(=O)c3ccccc3C2=O)cc1	1	99*
CCCC(=O)N1CCN(c2ccc(NC(=S)NC(=O)CC)cc2)CC1	-1	-9
Cc1ccc(S(=O)(=O)/N=C2/C=C(Sc3ncn[nH]3)C(=O)c3ccccc32)cc1	·	100*
CCCCCCCc1nn2c(=O)cc(O)nc2s1	·	-24
CCOc1ccc(-c2nnc3ccc(SCC(=O)Nc4nc5ccccc5s4)nn23)cc1	·	65*
Cc1nnc(SCC(=O)NNC(=O)C(C)C)[nH]c1=O	·	-6
CSc1cccc(NC(=O)C2CCN(C(=O)c3ccccc3C)CC2)c1	·	-16
Cc1ccc2c(C)[nH]c(=O)cc2c1	-7	90*
COCCCn1c(SCC(=O)NCc2ccccc2)nc2ccccc2c1=O	-5	-25
Cc1oc2c(c1C(=O)c1ccccc1)C(=O)C(=O)c1ccccc1-2	0	89*
COc1ccccc1NC1=C(N2CCCCC2)C(=O)c2ccccc2C1=O	·	90*
O=C(O)c1ccccc1SCC(=O)N1c2ccccc2Sc2ccccc21	·	60*

From PubChem
